Assay outcomes from PubChem.
GPR151 ag: human GPR151 activation; PathHunter beta-arrestin GPR151 cells, luminescence; AID 1508602; Q8TDV0; 650,000 tested, 1% active; activation, % at 11.2 µM; in the data active = activation above about 4.9%
FBW7 activator: human FBW7 E3 ligase activation, primary screen | AID 1259310 | 650,000 tested, 0.13% active | AlphaScreen FBW7–phospho-cyclin E peptide binding, activator screen | normalized activity (activation), % at 26.1 µM | Q969H0; in the data active = normalized activity above about 1.9%;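 also: purified mutant Fbw7 with reduced substrate affinity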
Target sequence (Q969H0 whole entry, looked up): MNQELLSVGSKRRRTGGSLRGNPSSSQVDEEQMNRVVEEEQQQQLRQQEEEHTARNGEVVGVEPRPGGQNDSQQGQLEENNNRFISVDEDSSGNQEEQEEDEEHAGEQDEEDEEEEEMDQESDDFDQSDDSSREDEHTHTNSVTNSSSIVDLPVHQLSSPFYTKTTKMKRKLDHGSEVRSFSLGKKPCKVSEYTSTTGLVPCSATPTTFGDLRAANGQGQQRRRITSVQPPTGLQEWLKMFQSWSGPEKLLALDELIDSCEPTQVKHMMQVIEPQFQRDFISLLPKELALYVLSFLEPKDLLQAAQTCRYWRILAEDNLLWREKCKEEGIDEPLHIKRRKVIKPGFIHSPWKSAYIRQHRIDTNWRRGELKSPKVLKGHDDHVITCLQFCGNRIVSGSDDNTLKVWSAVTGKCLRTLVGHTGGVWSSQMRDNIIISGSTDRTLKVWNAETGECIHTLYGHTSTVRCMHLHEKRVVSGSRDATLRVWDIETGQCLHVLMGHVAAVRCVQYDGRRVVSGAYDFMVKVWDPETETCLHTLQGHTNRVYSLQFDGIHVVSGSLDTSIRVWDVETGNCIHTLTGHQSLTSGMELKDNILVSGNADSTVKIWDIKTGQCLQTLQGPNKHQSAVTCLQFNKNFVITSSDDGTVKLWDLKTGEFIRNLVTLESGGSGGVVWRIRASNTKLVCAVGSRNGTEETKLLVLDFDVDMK
MITF inh: inhibitors of human MITF; inhibition, % at 2.6 µM; AID 1259374; 650,000 tested, 0.91% active; AlphaScreen MITF homodimerization, bead proximity signal; in the data active = inhibition above about 50%
TEAD-YAP inh: TEAD-YAP interaction inhibition | HEK-TIYL cells, TEAD-Gal4/YAP UAS-luciferase luminescence | inhibition, % at 9.12 µM | 640,000 tested, 1.4% active; in the data active = inhibition above about 32%
Each line names hits and unclear results; the compound was inactive in the other large screens. A selection: hits, their analogues and other compounds. The true share with any hit is near 3.4%.

O=C(CSc1nnc2c(n1)[nH]c1ccccc12)Nc1ccc(C(=O)N2CCCCC2)cc1	TEAD-YAP inh 34
O=C(COc1ccccc1)Nc1ccc(N2CCC(NCc3ccccc3)CC2)cc1	TEAD-YAP inh 34
O=C(Nc1nc(-c2ccccn2)cs1)C1CC1	none
Cc1ccccc1-n1c(C)cc(/C=C2/C(=N)N3C=CSC3=NC2=O)c1C	TEAD-YAP inh 97
Cc1ccc(-c2nc(-c3cccs3)no2)cc1[N+](=O)[O-]	none
CCOC(=O)C1CCN(Cc2ccco2)CC1	none
O=C(O)CCCCCN1C(=O)C(=O)/C(=C(\O)c2ccc([N+](=O)[O-])cc2)C1c1cccc(F)c1 (centres undefined)	none
COc1cc([N+](=O)[O-])ccc1-c1ccc(C(=O)Nc2cc(Cl)cc(Cl)c2)o1	none
c1ccc(Oc2cccc(CSc3nc4ccccc4[nH]3)c2)cc1	TEAD-YAP inh 34
CN1C(C(=O)NCc2ccco2)CC(c2cccs2)NS1(=O)=O (centres undefined)	none
CSC1=C(C#N)C(c2ccccc2C)C2=C(CCCC2=O)N1 (centres undefined)	TEAD-YAP inh 39
O=C(CN1C(=O)CSC1=O)c1ccc(Cl)cc1	none
O=C(/C=C/Nc1ccccc1F)c1cccs1	TEAD-YAP inh 38
CCN1\C(=C/C=C(C)/C=C/c2sc3ccccc3[n+]2CC)Sc2ccccc21	FBW7 activator 11, TEAD-YAP inh 66
CC1CN(C(=O)c2cn3ccsc3n2)CC(C)O1 (centres undefined)	none
O=C(N/N=C/c1ccc(O)cc1)c1n[nH]c2c1CCC2	TEAD-YAP inh 59
CC(=O)c1cccc(-c2nc(NCCO)c3ncn(-c4ccsc4)c3n2)c1	TEAD-YAP inh 49
CCn1c(C)nc2cc(C(=O)N/N=C/c3ccc(O)c(O)c3O)ccc21	MITF inh 75
O=C1NC(=O)c2cc(NS(=O)(=O)c3cc(Cl)ccc3Cl)ccc21	none
FC(F)(F)c1cccc(CNc2nc(Oc3ccccc3)nc3c2ncn3-c2ccsc2)c1	TEAD-YAP inh 74
CCOC(=O)C1=C(C)NC(=S)NC1c1ccc(Br)cc1 (centres undefined)	none
NC(=O)c1c(NC(=O)c2cccc3ccccc23)sc2c1CCC2	none
Nc1[nH]ncc1-c1ccc(NC(=O)C2COc3ccc(F)cc3C2)cc1 (centres undefined)	TEAD-YAP inh 47
CCNC(=O)CNC(=O)c1cccc(Cl)c1	none
C=CCOC(=O)c1[nH]c2c(c1C)C(=O)CC(c1ccco1)C2 (centres undefined)	TEAD-YAP inh 51
C[C@@H](O)[C@@H]1NC(=O)[C@H]2CN(Cc3cccc4ncccc34)CCN2C1=O	none
CCOc1ccc(-c2cc(C(=O)N/N=C/c3ccc(O)c(OCC)c3)[nH]n2)cc1	TEAD-YAP inh 43.0
COc1ccc(S(=O)(=O)N(CC(=O)Nc2cccc(C(F)(F)F)c2)Cc2ccccc2)cc1OC	none
O=C(NCCOc1ccccc1)c1ccc2nc(N3CCOCC3)sc2c1	GPR151 ag 5.8
Cc1cc(C)n(-c2ccc(N3CCC(C(=O)NC4CCCCC4)CC3)nn2)n1	none
O=[N+]([O-])c1cc(-c2ccc(/C=N\n3cnnc3)o2)ccc1O	MITF inh 58
COc1cccc(C(=O)NC(=S)Nc2ccccn2)c1	TEAD-YAP inh 36
COc1ccc(CNc2nc3ccc(-c4ccncc4)cc3s2)cc1	FBW7 activator 60
OCCC1CN(Cc2c(F)ccc(F)c2F)CCN1Cc1ccccc1F (centres undefined)	none
CCCNc1nc(N2CCCC(C(=O)N(CC)CC)C2)nc2c1ncn2-c1ccsc1 (centres undefined)	TEAD-YAP inh 36.6
Cc1c(N=Cc2cccc(I)c2)c(=O)n(-c2ccccc2)n1C	none
CC1=C(c2ccc(C)cc2)S(=O)(=O)N=C1Nc1ccc(C)cc1C	none
CC1(C)CC2CC(C)(CN2C(=O)c2cnn3c(C(F)(F)F)cc(-c4cccs4)nc23)C1 (centres undefined)	none
NC(=O)c1ccsc1NC(=O)/C=C/c1ccccc1	TEAD-YAP inh 80.7
Cc1cnc(Nc2nc3ccccc3n2C)nc1Nc1ccc(N2CCOCC2)cc1	none
CC(C)N(CCNc1nc(Nc2ccccn2)nc2c1ncn2-c1ccsc1)C(C)C	none
COc1ccc2c(c1)CC(C(=O)Nc1ccc(-c3ccnc(N)n3)cc1OCCN(C)C)CO2 (centres undefined)	none
N#Cc1c(NC(=O)CSc2ncn[nH]2)sc2c1CCCCC2	TEAD-YAP inh 68.1
CCCOc1ccc(S(=O)(=O)NCCCl)cc1	none
O=C(N/N=C/c1ccccc1F)/C(=C/c1ccccc1O)NC(=O)c1ccccc1	TEAD-YAP inh 89
O=C(CN1C(=O)COc2ccccc21)N1CCN(C(=O)c2ccco2)CC1	none
Nc1c(S(=O)(=O)O)cc(Nc2ccc(Nc3nc(Cl)nc(Nc4ccc(S(=O)(=O)O)cc4)n3)c(S(=O)(=O)O)c2)c2c1C(=O)c1ccccc1C2=O	MITF inh 61
O=S(=O)(Nc1ccc(Cl)c2cccnc12)c1ccccc1	TEAD-YAP inh 53
CCOC(=O)CCCNC(=O)COC(=O)c1cnc(Cl)c(Cl)c1	none
O=C1C=C(Nc2cccc(C(=O)O)c2)c2ccccc2C1=O	none
Nc1ncn([C@@H]2O[C@H](CO)[C@@H](O)[C@H]2O)c(=O)n1	TEAD-YAP inh 83.3
Cc1ccc(NC2OC(C)C(O)C(O)C2O)cc1 (centres undefined)	none
Cc1ccc(Nc2nc(NCc3ccco3)c3ccccc3n2)cc1	TEAD-YAP inh 46
COC(=O)[C@@H]1C[C@@H](NC(=O)c2ccc3ccccc3c2O)CN1Cc1cc(F)ccc1F	TEAD-YAP inh 42
COCc1cc(CN2CCC(C)CC2)c(O)c2ncccc12	MITF inh 104, TEAD-YAP inh 65
CN1CCN(Cc2cn[nH]c2-c2ccc(Cl)cc2)CC1	none
COc1ccc2nc(C3C(=O)c4ccccc4C3=O)ccc2c1	TEAD-YAP inh 83
CCN(CC)S(=O)(=O)c1cc(C(=O)Nc2ccc(C)c(F)c2)ccc1F	none
CC1=CC2=NC(=O)/C(=C\c3cc(C)n(-c4cc([N+](=O)[O-])ccc4C)c3C)C(=N)N2O1	none
Cc1c(C(=O)OCC2CCCO2)[nH]c2c1C(=O)CC(c1ccc(F)cc1)C2 (centres undefined)	none
CSCCOC(=O)c1[nH]c2c(c1C)C(=O)CC(c1ccccc1)C2 (centres undefined)	TEAD-YAP inh 45
CNC(=O)c1ccccc1Nc1cc(Nc2ccc3c(c2)OCO3)ncc1C(F)(F)F	TEAD-YAP inh 41
O=C(Nc1ccc(O)cc1)c1cccc(N2C(=O)c3cccc([N+](=O)[O-])c3C2=O)c1	none
Cc1cccc(OC(=O)c2nc(S(C)(=O)=O)ncc2Cl)c1C	TEAD-YAP inh 56
O=C(NCc1ccccc1)c1c(Cl)nc(Cl)c(Cl)c1Cl	TEAD-YAP inh 47
Cc1ccc(Nc2nnc(Sc3nnnn3-c3ccccc3)s2)cc1	TEAD-YAP inh 53.0
